About 83,000 compounds went through this panel and 20% of them were active in at least one assay; those are over-represented in the sample as a whole.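 A percent growth of 40 corresponds to 60% growth inhibition; 0 means no net growth; -100 means all cells died. Active threshold: below 10.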 Unmarked numbers belong to inactive results. Active and inactive are the calls of the source.
Tests used:
Assay in all cases: NCI-60 one-dose screen, 48 h (100 = growth as untreated, 0 = no growth, -100 = all killed)
Conditions in all cases: 10 µM unless noted
[1] = system: DU-145 prostate
[2] = system: K-562 leukemia
[3] = system: MALME-3M melanoma
[4] = system: MDA-MB-231 breast
[5] = system: SF-268 CNS
[6] = system: SF-295 CNS
[7] = system: SF-539 CNS
[8] = system: M14 melanoma
[9] = system: RXF 393 renal

Row | SMILES | growth [1] | growth [2] | growth [3] | growth [4] | growth [5] | growth [6] | growth [7] | growth [8] | growth [9]
1 | NC(=O)c1n[nH]n2c1nc(=O)c1c3c(sc12)CCCC3 | 110% | 89.5% | 109% | 101% | 105% | 102% | 102% | 98% | –
2 | O=C(NCCO)Nc1ccc(-c2nc(N3CCOCC3)c3cccn3n2)cc1 | 11.4% | 34.4% | – | 4.2% (active) | 11.1% | -23.3% (active) | 0.904% (active) | 6.09% (active) | -33.9% (active)
3 | COc1ccc(CCCc2c3[n+](cc4c(OC)c(OC)ccc24)CCc2cc4c(cc2-3)OCO4)cc1 | 79.3% | 57.8% | 94.4% | 84.6% | 63% | 78.9% | 92.3% | 85.1% | –
4 | COc1ccc(-n2c(=O)c3ccccc3n(Cc3ccc(C(=O)NO)cc3)c2=O)cc1 | 20.2% | 1.76% (active) | – | 47.4% | 32.5% | 4.34% (active) | -10.6% (active) | -7.23% (active) | -41.6% (active)
5 | Nc1c(C(=O)c2ccccc2)sc2nc(-c3cccs3)cc(-c3cccs3)c12 | 68.2% | 18.9% | 74.4% | 58.4% | 53.5% | 35% | 39.4% | 27% | –
6 | N#Cc1c(-c2ccc(C(F)(F)F)cc2)cc(NCC2CCS(=O)(=O)CC2)n2c1nc1ccccc12 | 106% | 90% | – | 56.2% | 82.4% | 88.2% | 82% | 99.2% | 72.6%
7 | COc1ccc2c(CCCc3ccc(Cl)cc3Cl)c3[n+](cc2c1OC)CCc1cc2c(cc1-3)OCO2 | 17.9% | 6.33% (active) | -28.7% (active) | -10% (active) | 12.9% | -19.3% (active) | -46.3% (active) | -24.5% (active) | –
8 | N#Cc1c(-c2ccc(C(F)(F)F)cc2)c(F)c(NCCC2CCC(O)C2)n2c1nc1ccccc12 (centres undefined) | 47.2% | 25.9% | – | 22.1% | 70.7% | 55.4% | 71.1% | 18.4% | 41.4%
9 | COc1cc2c3c(c1)nc(C)n3CCC2 | 109% | 98.8% | 110% | 107% | 107% | 95.8% | 97.9% | 100% | –
10 | COC(=O)[C@]12CC[C@@H](C)[C@H](C)[C@@H]1C1=CC[C@@H]3[C@@]4(C)C(C=O)=C[C@@](C)(COS(C)(=O)=O)C4=CC[C@@]3(C)[C@]1(C)CC2 | -92.2% (active) | -6.44% (active) | -77.7% (active) | -55.4% (active) | -57.1% (active) | -60.2% (active) | -69.8% (active) | -55.8% (active) | –
11 | CC(N)C(Cc1ccccc1)c1ccc(Cl)cc1 (centres undefined) | 110% | 87% | 103% | 61.1% | 92.2% | 83.5% | 90.1% | 82.6% | –
12 | CCCCCCCC(=O)SCC/C=C/[C@@H]1CC(=O)NCc2nc(co2)C2=N[C@@](C)(CS2)C(=O)N[C@@H](C(C)C)C(=O)O1 | 7.24% (active) | 6.6% (active) | 5.59% (active) | -1.69% (active) | 1.9% (active) | -62.5% (active) | 9.22% (active) | -3.25% (active) | –
13 | Nc1c(C(=O)c2ccccc2)sc2nc(-c3cccs3)ccc12 | 20.6% | 14.1% | 72.5% | 37.9% | 45.7% | 5.01% (active) | 1.09% (active) | 30.2% | –
14 | CCCCCCCC(=O)SCC/C=C/[C@@H]1CC(=O)NCc2cccc(n2)C2=N[C@@](C)(CS2)C(=O)N[C@@H](C(C)C)C(=O)O1 | 12.3% | 11.1% | 22.7% | 10.2% | 11.1% | -62.4% (active) | 20% | 5.95% (active) | –
15 | N#Cc1c(C(F)(F)F)cc(Nc2ccc3nc(NCCN4CCCC4)oc3c2)n2c1nc1ccccc12 | 89% | 11.8% | – | 32.7% | 78.8% | 74.7% | 86.4% | 84.4% | 55.4%
16 | Cc1nn(-c2nc3ccccc3[nH]2)c2c1C(c1ccc(O)cc1)CC(=O)N2 (centres undefined) | 99.5% | 97.8% | 100% | 71.9% | 74% | -16.2% (active) | 95.4% | 72% | –
17 | COc1ccc2c(CCCC(c3ccccc3)c3ccccc3)c3[n+](cc2c1OC)CCc1cc2c(cc1-3)OCO2 | -13.4% (active) | -15.4% (active) | -66.7% (active) | -63.4% (active) | -58% (active) | -32.2% (active) | -38.1% (active) | -67.5% (active) | –
18 | CC(C)[C@@H](C)/C=C/[C@@H](C)[C@H]1CCC2=C3C=CC4=CC(=O)CC[C@]4(C)[C@H]3CC[C@@]21C | 105% | 92.6% | 110% | 105% | 98.9% | 94.9% | 106% | 98.6% | –
19 | CCc1nc2cc(F)c(/C=C/C(=O)NO)cc2c(=O)n1CCc1ccccc1 | 7.93% (active) | 7.24% (active) | – | 15.4% | 16% | 11% | 4.01% (active) | 15.7% | -13.5% (active)
20 | CCc1nc2cc(/C=C/C(=O)NO)c(F)cc2c(=O)n1CCc1ccccc1 | 4.01% (active) | 6.83% (active) | – | 15.5% | 8.51% (active) | 13.5% | 1.7% (active) | 3.41% (active) | -21.3% (active)
21 | NC(=O)N1N=C(c2ccc(Cl)cc2)CC1c1cn(-c2ccccc2)nc1-c1ccc(Cl)cc1 (centres undefined) | 77.7% | 78.8% | – | 43.4% | 55.4% | 40.3% | 37.8% | 79.8% | -11.2% (active)
22 | Cc1ccc2oc(=O)cc(-c3cc(-c4cc5ccccc5oc4=O)nc(N)c3C#N)c2c1 | 61.6% | 81% | 51.3% | 55.5% | 48.1% | 63.4% | 59.8% | 85.7% | –
23 | CCCCCCCCCCCC[n+]1ccccc1 | 16% | 6.1% (active) | 0.501% (active) | -2.58% (active) | 11.5% | -36.5% (active) | -2.41% (active) | -41.3% (active) | –
24 | COc1ccc(-c2nocc2-c2cc(OC)c(OC)c(OC)c2)cc1 | 15.2% | 12.8% | 60.3% | 25.8% | 39% | -4.64% (active) | 2.52% (active) | 3.03% (active) | –
25 | COc1cc2c(cc1OCCCCN1CCN(CC(=O)Nc3ccc(Cl)cc3C(=O)c3ccccc3Cl)CC1)N=CC1CCCN1C2=O (centres undefined) | -95.9% (active) | -53% (active) | -76.8% (active) | -85% (active) | -75.5% (active) | -94.6% (active) | -86.7% (active) | -67.6% (active) | –
26 | CCCCCCCC(=O)SCC/C=C/[C@@H]1CC(=O)NCc2cc(ccn2)C2=N[C@@](C)(CS2)C(=O)N[C@@H](C(C)C)C(=O)O1 | 11.8% | 10.3% | 11.4% | 3.63% (active) | 11.8% | -62.2% (active) | 17% | 4.89% (active) | –
27 | O=C(c1ccccc1)C(c1ccccc1)N1CCOCC1 (centres undefined) | 107% | 96% | 103% | 105% | 99.1% | 94.9% | 101% | 99.8% | –
28 | O=C1CSC(c2c(F)cccc2Cl)N1NC(=O)C(O)(c1ccccc1)c1ccccc1 (centres undefined) | 108% | 80.3% | 82.1% | 93% | 112% | 94.3% | 100% | 94.5% | –

— PubChem BioAssay (NCI)
